# In PubChem BioAssay (NCATS):
# Inconclusive results are not listed. A call without a number means that no potency is given here. Activity calls are given as the source filed them. Calls follow the shape of the dose curve; as a rule, active = well fitted curve in the direction sought with a large enough effect; inconclusive = small, poorly fitted or top-dose-only effect, or another doubt; inactive = no such curve, though single readings can be large; an effect the other way counts as inactive or inconclusive.
# Key:
# [1] = S16 Schwann cell viability assay (CellTiter-Glo assay) (AID 624031);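 also: native untransfected S16 rat Schwann cells; cellular ATP luminescence as a viability measure; nearly all actives have a fitted effect of over 70% in size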
# How it was run: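 Parental S16 cells, 24 h compound, 37 °C. ATP-luminescence viability; DMSO = 0% activity, empty wells as reference; curves classified by fit quality and efficacy.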
# [2] = system: 3D7; experiment: qHTS profiling for inhibitors of Plasmodium falciparum proliferation (AID 504749); also: nearly all actives have a fitted effect of over 60% in size; also: potency is read from the fitted curve at half-maximal effect; conditions: P. falciparum in erythrocytes, SYBR Green DNA, 72 h; series mostly up to 12.8 µM
# How it was run: (§1)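 SYBR Green fluorescence (ex 485 nm, em 535 nm) reports parasite DNA after 72 h compound exposure of infected red cells at 0.3% parasitemia, 2.5% hematocrit; signal normalized to 0.29 uM artemisinin and vehicle wells.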
# [3] = system: AS120; experiment: as above; conditions: P. falciparum in erythrocytes, SYBR Green DNA, 72 h; series mostly up to 12.8 µM
# How it was run: as §1
# [4] = system: ATS189; experiment: as above; conditions: P. falciparum in erythrocytes, SYBR Green DNA, 72 h; series mostly up to 12.8 µM
# How it was run: as §1
# [5] = system: ATS95; experiment: as above; conditions: P. falciparum in erythrocytes, SYBR Green DNA, 72 h; series mostly up to 12.8 µM
# How it was run: as §1
# [6] = system: CP185; experiment: as above; conditions: P. falciparum in erythrocytes, SYBR Green DNA, 72 h; series mostly up to 12.8 µM
# How it was run: as §1
# [7] = system: CP191; experiment: as above; conditions: P. falciparum in erythrocytes, SYBR Green DNA, 72 h; series mostly up to 12.8 µM
# How it was run: as §1
# [8] = system: CP192; experiment: as above; conditions: P. falciparum in erythrocytes, SYBR Green DNA, 72 h; series mostly up to 12.8 µM
# How it was run: as §1
# [9] = system: CP203; experiment: as above; conditions: P. falciparum in erythrocytes, SYBR Green DNA, 72 h; series mostly up to 12.8 µM
# How it was run: as §1
# [10] = system: CP247; experiment: as above; conditions: P. falciparum in erythrocytes, SYBR Green DNA, 72 h; series mostly up to 12.8 µM
# How it was run: as §1
# [11] = system: CP256; experiment: as above; conditions: P. falciparum in erythrocytes, SYBR Green DNA, 72 h; series mostly up to 12.8 µM
# How it was run: as §1
# [12] = system: CP262; experiment: as above; conditions: P. falciparum in erythrocytes, SYBR Green DNA, 72 h; series mostly up to 12.8 µM
# How it was run: as §1
# [13] = system: DIV14; experiment: as above; conditions: P. falciparum in erythrocytes, SYBR Green DNA, 72 h; series mostly up to 12.8 µM
# How it was run: as §1
# [14] = system: Dd2; experiment: as above; conditions: P. falciparum in erythrocytes, SYBR Green DNA, 72 h; series mostly up to 12.8 µM
# How it was run: as §1
# [15] = system: ECU; experiment: as above; conditions: P. falciparum in erythrocytes, SYBR Green DNA, 72 h; series mostly up to 12.8 µM
# How it was run: as §1
# [16] = system: HB3; experiment: as above; conditions: P. falciparum in erythrocytes, SYBR Green DNA, 72 h; series mostly up to 12.8 µM
# How it was run: as §1
# [17] = system: N140; experiment: as above; conditions: P. falciparum in erythrocytes, SYBR Green DNA, 72 h; series mostly up to 12.8 µM
# How it was run: as §1
# [18] = system: PAD; experiment: as above; conditions: P. falciparum in erythrocytes, SYBR Green DNA, 72 h; series mostly up to 12.8 µM
# How it was run: as §1
# [19] = system: PC15; experiment: as above; conditions: P. falciparum in erythrocytes, SYBR Green DNA, 72 h; series mostly up to 12.8 µM
# How it was run: as §1
# [20] = system: TAB165; experiment: as above; conditions: P. falciparum in erythrocytes, SYBR Green DNA, 72 h; series mostly up to 12.8 µM
# How it was run: as §1
SMILES,outcome [1],Potency [2],Potency [3],Potency [4],Potency [5],Potency [6],Potency [7],Potency [8],Potency [9],Potency [10],Potency [11],Potency [12],Potency [13],Potency [14],Potency [15],Potency [16],Potency [17],Potency [18],Potency [19],Potency [20]
COCC(=O)Nc1c(I)c(C(=O)NC[C@@H](O)CO)c(I)c(C(=O)N(C)C[C@@H](O)CO)c1I,inactive,inactive,inactive,inactive,inactive,inactive,inactive,inactive,inactive,inactive,inactive,inactive,inactive,inactive,inactive,inactive,inactive,inactive,inactive,inactive
CC(=O)[C@@H]1CC[C@@H]2[C@@H]3C[C@H](C)C4=CC(=O)CC[C@@]4(C)[C@H]3[C@H](O)C[C@]21C,inactive,inactive,inactive,inactive,inactive,inactive,inactive,inactive,inactive,inactive,inactive,inactive,inactive,inactive,inactive,inactive,inactive,inactive,inactive,inactive
C#C[C@@]1(O)CC[C@@H]2[C@@H]3CCC4=C(CCC(=O)C4)[C@H]3CC[C@]21C,inactive,,,,,,,,,,,,,,,,,,,
C=CC1=C(C(=O)O)N2C(=O)[C@@H](NC(=O)/C(=N\OCC(=O)O)c3csc(N)n3)[C@@H]2SC1,inactive,inactive,inactive,inactive,inactive,inactive,inactive,inactive,inactive,inactive,inactive,inactive,inactive,inactive,inactive,inactive,inactive,inactive,inactive,inactive
CC(=O)OCC(=O)[C@@]1(O)CC[C@@H]2[C@H]3CCC4=CC(=O)C=C[C@]4(C)[C@]3(F)[C@@H](O)C[C@@]21C,inactive,inactive,inactive,inactive,inactive,inactive,inactive,inactive,inactive,inactive,inactive,inactive,inactive,inactive,inactive,inactive,inactive,inactive,inactive,inactive
C[C@H]1CC[C@]2(OC1)O[C@@H]1C[C@@H]3[C@@H]4CC[C@H]5C[C@@H](O)CC[C@]5(C)[C@@H]4CC(=O)[C@@]3(C)[C@H]1[C@@H]2C,inactive,inactive,inactive,inactive,inactive,inactive,inactive,inactive,inactive,inactive,inactive,inactive,inactive,inactive,inactive,inactive,inactive,inactive,inactive,inactive
CC(=O)C[C@H](c1ccc([N+](=O)[O-])cc1)c1c(O)c2ccccc2oc1=O,inactive,inactive,inactive,inactive,inactive,inactive,inactive,inactive,inactive,inactive,inactive,inactive,inactive,inactive,inactive,inactive,inactive,inactive,inactive,inactive
NS(=O)(=O)c1cc2c(cc1C(F)(F)F)N[C@H](Cc1ccccc1)NS2(=O)=O,inactive,inactive,inactive,inactive,inactive,inactive,inactive,inactive,inactive,inactive,inactive,inactive,inactive,inactive,inactive,inactive,inactive,inactive,inactive,inactive
CCCC[C@H](CC)CN1CN(C[C@@H](CC)CCCC)CC(C)(N)C1,inactive,inactive,inactive,inactive,inactive,inactive,inactive,inactive,inactive,inactive,inactive,inactive,inactive,inactive,inactive,inactive,inactive,inactive,inactive,inactive
NS(=O)(=O)c1cc2c(cc1Cl)N[C@@H](C(Cl)Cl)NS2(=O)=O,inactive,inactive,inactive,inactive,inactive,inactive,inactive,inactive,inactive,inactive,inactive,inactive,inactive,inactive,inactive,inactive,inactive,inactive,inactive,inactive
COc1c(O[C@H]2O[C@@H](CO)[C@@H](O)[C@@H](O)[C@@H]2O)cc2c(c1OC)-c1ccc(SC)c(=O)cc1[C@H](NC(C)=O)CC2,inactive,inactive,inactive,inactive,inactive,inactive,inactive,inactive,inactive,inactive,inactive,inactive,inactive,inactive,inactive,inactive,inactive,inactive,inactive,inactive
NC(=O)c1ccc[n+]([C@@H]2O[C@H](COP(=O)([O-])OP(=O)(O)OC[C@H]3O[C@@H](n4cnc5c(N)ncnc54)[C@@H](O)[C@@H]3O)[C@@H](O)[C@@H]2O)c1,,inactive,inactive,inactive,inactive,inactive,inactive,inactive,inactive,inactive,inactive,inactive,inactive,inactive,inactive,inactive,inactive,inactive,inactive,inactive
C[C@@H](C(=O)O)c1ccc(C(=O)c2ccccc2)s1,inactive,inactive,inactive,inactive,inactive,inactive,inactive,inactive,inactive,inactive,inactive,inactive,inactive,inactive,inactive,inactive,inactive,inactive,inactive,inactive
NC(=O)c1cc[n+](CC2=C(C(=O)[O-])N3C(=O)[C@@H](NC(=O)Cc4cccs4)[C@@H]3SC2)cc1,inactive,inactive,inactive,inactive,inactive,inactive,inactive,inactive,,inactive,inactive,inactive,inactive,inactive,inactive,inactive,inactive,inactive,inactive,inactive
Clc1ccc([C@H](Cn2ccnc2)OCc2csc3c(Cl)cccc23)c(Cl)c1,inactive,3.55 µM (active),2.51 µM (active),,,,,,5.73 µM (active),,,inactive,5.1 µM (active),3.55 µM (active),3.98 µM (active),,3.98 µM (active),3.55 µM (active),,2.24 µM (active)
O=C(NC[C@@H](O)CO)c1c(I)c(C(=O)NC[C@@H](O)CO)c(I)c(N(CCO)C(=O)CO)c1I,inactive,inactive,inactive,inactive,inactive,inactive,inactive,inactive,inactive,inactive,inactive,inactive,inactive,inactive,inactive,inactive,inactive,inactive,inactive,inactive
CO[C@H]1[C@@H](OC(N)=O)[C@H](O)[C@@H](Oc2ccc3c(O)c(NC(=O)c4ccc(O)c(CC=C(C)C)c4)c(=O)oc3c2C)OC1(C)C,inactive,inactive,inactive,inactive,inactive,inactive,inactive,inactive,inactive,inactive,inactive,inactive,inactive,inactive,inactive,inactive,inactive,inactive,inactive,inactive
CN(C)CCOC(=O)[C@@H](c1ccccc1)C1(O)CCCC1,inactive,inactive,inactive,inactive,inactive,inactive,inactive,inactive,inactive,,inactive,inactive,inactive,,inactive,inactive,inactive,inactive,inactive,inactive
COc1ccc(C[C@@](C)(N)C(=O)O)cc1OC,inactive,inactive,inactive,inactive,inactive,inactive,inactive,inactive,inactive,inactive,inactive,inactive,inactive,inactive,inactive,inactive,inactive,inactive,inactive,inactive
CN1CCN([C@@H](c2ccccc2)c2ccc(Cl)cc2)CC1,,inactive,,,,inactive,inactive,inactive,,inactive,3.55 µM (active),inactive,2.28 µM (active),,inactive,inactive,inactive,,inactive,
CC(C)NC[C@H]1CCc2cc(CO)c([N+](=O)[O-])cc2N1,inactive,inactive,inactive,inactive,inactive,inactive,inactive,inactive,inactive,inactive,inactive,,inactive,inactive,inactive,inactive,inactive,inactive,inactive,inactive
CN(C/C=C\c1ccccc1)Cc1cccc2ccccc12,,inactive,inactive,inactive,inactive,inactive,inactive,inactive,inactive,inactive,inactive,inactive,inactive,inactive,inactive,inactive,inactive,inactive,inactive,inactive
CC[C@H](Cc1c(I)cc(I)c(N)c1I)C(=O)O,inactive,inactive,inactive,inactive,inactive,inactive,inactive,inactive,inactive,inactive,inactive,inactive,inactive,inactive,inactive,inactive,inactive,inactive,inactive,inactive
Clc1ccc(CC[C@H](Cn2ccnc2)Sc2c(Cl)cccc2Cl)cc1,inactive,,2.24 µM (active),,,,,,6.42 µM (active),,,,3.22 µM (active),3.55 µM (active),3.55 µM (active),3.55 µM (active),3.16 µM (active),3.55 µM (active),,1.26 µM (active)
CC(C)(C)NC(=O)[C@@H]1CC[C@@H]2[C@@H]3CC[C@@H]4NC(=O)C=C[C@@]4(C)[C@H]3CC[C@]21C,inactive,inactive,inactive,inactive,inactive,inactive,inactive,inactive,inactive,inactive,inactive,inactive,inactive,inactive,inactive,inactive,inactive,inactive,inactive,inactive
